According to PubChem BioAssay AID2451 (National Center for Advancing Translational Sciences (NCATS), 2010):
Out of some 290,000 compounds screened, about 2,100 (0.72%) were called active. Not shown: some 4% with an inconclusive outcome. Calls follow the shape of the dose curve; as a rule, active = well fitted inhibition curve with a large enough effect; inconclusive = small, poorly fitted or top-dose-only effect, or effect the other way; inactive = flat fitted curve, though single readings scatter. What follows is part of a selection rich in actives, with near analogues and random picks from the rest.

target: Fructose-bisphosphate aldolase (Giardia intestinalis (strain ATCC 50803 / WB clone C6)) (UniProt A8B2U2); experiment: qHTS Assay for Inhibitors of Fructose-1,6-bisphosphate Aldolase from Giardia Lamblia; conditions: purified Giardia FBPA; series mostly up to 59.6 µM; activity, negative = inhibition: at the top concentration; also: nearly all actives have a fitted effect of over 55% in size
Outline: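 40 nM FBPA preincubated 10 min at RT with compound (up to 57.5 uM final), then substrate plus GAPDH/TPI/NAD/arsenate coupling and diaphorase/resazurin added. Fluorescence read after 20 min at RT, 525/598 nm.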
% is scaled to controls: 0 for no effect and ±100 for the full control effect; potency is read from the fitted curve at half-maximal effect.

Sequence of Fructose-bisphosphate aldolase (Giardia intestinalis (strain ATCC 50803 / WB clone C6)) (A8B2U2 whole entry, looked up): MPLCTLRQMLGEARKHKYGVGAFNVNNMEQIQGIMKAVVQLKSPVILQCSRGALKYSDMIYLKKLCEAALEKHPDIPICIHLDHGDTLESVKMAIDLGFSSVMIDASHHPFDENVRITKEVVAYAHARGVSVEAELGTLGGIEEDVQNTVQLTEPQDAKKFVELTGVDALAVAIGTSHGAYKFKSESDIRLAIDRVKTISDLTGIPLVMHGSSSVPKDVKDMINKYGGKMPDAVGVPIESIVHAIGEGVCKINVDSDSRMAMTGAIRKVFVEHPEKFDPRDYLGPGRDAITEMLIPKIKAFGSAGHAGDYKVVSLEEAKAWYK

Row | SMILES | activity, negative = inhibition | Potency
1 | O=S(=O)(c1ccc(NC(=S)NN=C(C2CC2)C2CC2)cc1)N1CCOCC1 |  | 7.06 µM (active)
2 | O=C(CSc1cccc[n+]1[O-])c1ccc(Cl)cc1 | -5.54% (inactive) | 
3 | CC(=O)c1ccc(NC(=O)CCc2nnc3ccc(NCc4ccco4)nn23)cc1 | 14.7% (inactive) | 
4 | O=C(CCN1C(=O)COc2ccccc21)NCCCN1CCN(c2ccc(F)cc2)CC1 | -0.235% (inactive) | 
5 | Oc1ccc2ccccc2c1N=Nc1nccs1 |  | 12.6 µM (active)
6 | Oc1[nH]c2ccc(Br)cc2c1N=Nc1nn[nH]n1 |  | 15.8 µM (active)
7 | Cc1noc(C)c1CCC(=O)N1CCCC(CO)(Cc2ccccc2)C1 (stereo unspecified) | -4.45% (inactive) | 
8 | Cn1nccc1C(=O)N1CCCC(C(=O)c2ccc(Oc3ccccc3)cc2)C1 (stereo unspecified) | 3.18% (inactive) | 
9 | O=C(COc1cccc(Cl)c1)NCc1ccccc1 | 15% (inactive) | 
10 | Cn1nccc1/C=N\NC(=O)c1ccc(Cl)cc1 | -7.24% (inactive) | 
11 | C=CCNC(=S)/N=c1/ccccn1Cc1ccccc1 |  | 14.1 µM (active)
12 | CCOC(=O)C1CCN(C(=O)COc2cccc3ccccc23)CC1 | -2.04% (inactive) | 
13 | Cc1ccc(CC2CC(=O)N(c3cc(C)ccc3C)C2=O)cc1 (stereo unspecified) | -1.82% (inactive) | 
14 | Cc1ccc(NC2(C#N)C(=O)Nc3ccccc32)cc1 (stereo unspecified) | -29.3% (inactive) | 
15 | Cc1nn(C)cc1N1C(=O)c2cccc3c(N)ccc(c23)C1=O | -6.4% (inactive) | 
16 | CCc1ccc(NC(=O)C(=O)NNC(=O)c2cccs2)cc1 | -2.46% (inactive) | 
17 | CN1CCN(CCCCOc2cccc3ccccc23)CC1 | -18.8% (inactive) | 
18 | Nc1ccc2nc3c(=O)[nH]c(=S)[nH]c3nc2c1 |  | 3.54 µM (active)
19 | CN(C)CCCn1c(=O)n(Cc2ccccc2)c(=O)c2c3c(sc21)CCCCC3 | 3.4% (inactive) | 
20 | COCCN(C(=S)Nc1ccccc1OC)C1CCN(C(C)C)CC1 |  | 15.8 µM (active)
21 | Cc1cc(C)nc(N/N=C/c2c(C)oc3ccccc23)n1 | -26.2% (inactive) | 
22 | NS(=O)(=O)c1ccccc1NC(=O)c1c(O)c2ccccc2[nH]c1=O | -2.83% (inactive) | 
23 | O=C(NCCN1CCN(C(=O)c2cccc([N+](=O)[O-])c2)CC1)C(=O)NCc1ccc(Cl)cc1 | 6.63% (inactive) | 
24 | O=C1c2ccccc2C(=O)N1CCOc1ccc(F)cc1 | 1.01% (inactive) | 
25 | CCNC(=O)CC1C(=O)N(c2ccc(OC)cc2)C(=O)N1CCOC (stereo unspecified) | -9.69% (inactive) | 
26 | O=C(CN1CCN(Cc2ccccc2)CC1)Nc1ccc(F)c(F)c1 |  | 20 µM (active)

Row | SMILES | activity, negative = inhibition | Potency
27 | COc1ccc(-n2ncc3c(SCC(=O)NNC(C)=O)ncnc32)cc1 | 13.2% (inactive) | 
28 | CCOC(=O)CSc1nnc(NC(=O)c2cccc(S(=O)(=O)N3CCCCC3)c2)s1 | 8.02% (inactive) | 
29 | Cc1cc(C)n(-c2ccc(Cl)c(C(=O)O)n2)n1 |  | 15.8 µM (active)
30 | Cc1cccc(C)c1OCCN1CCOCC1 |  | 15.8 µM (active)
31 | C=CCn1c(SCc2ccccc2)nc2c1c(=O)[nH]c(=O)n2C | 6.61% (inactive) | 
32 | COc1ccccc1N(CC(=O)N/N=C(\C)c1ccccc1O)S(=O)(=O)c1ccc(C)cc1 | 2.65% (inactive) | 
33 | COc1ccc(CN2CCN(Cc3ccc(OC)c(OC)c3OC)CC2)cc1 |  | 14.1 µM (active)
34 | CC1CCCN(CCOCCOc2ccccc2-c2ccccc2)C1 (stereo unspecified) | -28.2% (inactive) | 
35 | Cc1ccc(C(=O)N2CC(=O)Nc3ccc(F)cc3C2c2ccc(F)cc2)cc1 (stereo unspecified) | 3.84% (inactive) | 
36 | C=CCc1c(C)nc2cc(-c3ccccc3)[nH]n2c1=O | -20.9% (inactive) | 
37 | CC(=O)N(C1=C(Cl)C(=O)c2ccccc2C1=O)c1ccc(C(=O)O)cc1 |  | 2.24 µM (active)
38 | COc1ccc(C)cc1N(CC(=O)N1CCCC1)S(=O)(=O)c1ccccc1 | 8.2% (inactive) | 
39 | O=c1c(O)c(Br)ccc2c(Br)c(O)c(O)c(O)c12 |  | 11.2 µM (active)
40 | Cc1cc(OCCN2CCCC2)ccc1C(C)C | -14.5% (inactive) | 
41 | O=C(Nc1nnc(-c2ccco2)o1)c1ccc(S(=O)(=O)N2CCOCC2)cc1 |  | 17.7 µM (active)
42 | C#CCN1C(=O)C(O)(CC(=O)c2cc(OC)ccc2OC)c2ccccc21 (stereo unspecified) | 0.87% (inactive) | 
43 | C=CCCN(C(Cc1ccccc1)C(=O)OC)S(=O)(=O)c1cc(Br)ccc1Br (stereo unspecified) | 1.34% (inactive) | 
44 | Cc1c(Cl)cccc1NC(=S)NCC(O)c1ccccc1 (stereo unspecified) | 0.0635% (inactive) | 
45 | CC(C)(c1ccccc1)c1ccc(OCCN)cc1 | 0.0143% (inactive) | 
46 | Cc1ccc(SCC(CC(C)C)N2CCN(CCc3ccccc3)CCC2=O)cc1 (stereo unspecified) | 0.403% (inactive) | 
47 | Cc1ccccc1Nc1nnc(C)c(=O)[nH]1 | -0.51% (inactive) | 
48 | CCOC(=O)c1cc(Sc2ccccc2N)cc(C(=O)OCC)n1 | 7.21% (inactive) | 
49 | CC(C)CCn1c(=O)c2c(nc3n2CCCN3Cc2ccccc2)n(C)c1=O | 4.15% (inactive) | 
50 | CC(C)(c1ccccc1)c1ccc(OCCN2CCCC2)cc1 |  | 22.4 µM (active)
51 | CCOc1ccc(-n2c(SCC(=O)Nc3cc(C(=O)O)ccc3Cl)nc3ccccc3c2=O)cc1 | 14.4% (inactive) | 
52 | Cc1cc(S(=O)(=O)c2cc3ccc(O)c(C)c3oc2=O)ccc1F | 9.55% (inactive) | 

Row | SMILES | activity, negative = inhibition | Potency
53 | CC(C)Nc1ccc(-n2nc3ccccc3[n+]2[O-])cc1 | -3.63% (inactive) | 
54 | Cc1cc2[nH]ncc2cc1NC(=S)NC(=O)c1ccccc1 | -10.8% (inactive) | 
55 | Cc1nnc(N/N=C/c2cccs2)[nH]c1=O | -7.41% (inactive) | 
56 | O=C(Nc1ccncc1)Nc1ccc(F)cc1 | -7.88% (inactive) | 
57 | COc1ccc(C2CC(c3ccc([N+](=O)[O-])cc3)=NN2C(C)=O)cc1 (stereo unspecified) | 4.54% (inactive) | 
58 | CCCN1CCN(CCCNC(=O)CN2C(=O)COc3ccccc32)CC1 | -3.07% (inactive) | 
59 | CSc1n[nH]c(=S)n1N |  | 19.9 µM (active)
60 | CCCCc1nc(NCc2ccccc2)c(C#N)c2c1CCCC2 | 0.951% (inactive) | 
61 | COc1c(O)c2c(=O)cc(OC)c3c4c(OC)cc(=O)c5c(O)c(OC)c6c(c(c1C[C@@](C)(O)[C@H]6C(C)=O)c23)c54 | -22.3% (inactive) | 
62 | O=C(CN1CCN(c2ccccc2)CC1)Nc1ccc(F)cc1 | 13.9% (inactive) | 
63 | O=C(Cc1c[nH]c2ccccc12)OCCOC(=O)Cc1c[nH]c2ccccc12 | -8.65% (inactive) | 
64 | COc1ccc(OC)c(Nc2nc(-c3ccc(O)c(O)c3)cs2)c1 |  | 8.89 µM (active)
65 | CCCCc1cc(=O)oc2c(C)c(OCC(=O)N3CCC(C(N)=O)CC3)ccc12 | 10.7% (inactive) | 
66 | Cc1cnc(NC(=O)CSc2c(Cl)cccc2Cl)s1 | 0.395% (inactive) | 
67 | O=C(N/C(=C/c1ccc(Cl)cc1)C(=O)N1CCCCC1)c1ccco1 | 8.42% (inactive) | 
68 | COc1ccc(CNc2nc3c(c(=O)[nH]c(=O)n3C)n2Cc2ccccc2)cc1 | -2.3% (inactive) | 
69 | Cc1cccc([C@@H]2[C@@H]3C(=O)N(Cc4ccccc4)C(=O)[C@@H]3[C@]3(C)C(=O)N(c4ccc(Br)cc4)C(=O)N23)c1 | 16.2% (inactive) | 
70 | Cc1ccccc1OCC(=O)Nc1nnc(S(=O)(=O)N2CCCC2)s1 | 0.701% (inactive) | 
71 | Cc1ccc(Cl)c(OCC(=O)N2CCc3ccccc3C2)c1 | 5.62% (inactive) | 
72 | Cc1cccc(C(=O)NCCCN2CCCC2=O)c1 | 0.332% (inactive) | 
73 | CCCCC(CC)CNCc1cccn1CCN1CCOCC1 (stereo unspecified) | -22.5% (inactive) | 
74 | Cc1ccc(/C=N/NC(=O)CNC(=O)COc2ccccc2)o1 | -0.787% (inactive) | 
75 | COc1cccc(OC)c1C(=O)Nc1ccc2c(c1)n(C)c(=O)n2C | 6.4% (inactive) | 
76 | Cc1ccccc1NC(=O)C1CCCN(C(=O)NCc2ccccc2)C1 (stereo unspecified) | 7.76% (inactive) | 
